# Screening results: PubChem, National Center for Advancing Translational Sciences (NCATS)
# Rows were chosen to be rich in hits. Some 19% of all compounds tested hit in one or more screens of this group.
# TDP1 cell noCPT – qHTS for Inhibitors of human tyrosyl-DNA phosphodiesterase 1 (TDP1): qHTS in cells in absence of CPT. DT40 Tdp1-/- hTDP1 cells, no CPT, ATP luminescence, 48 h. Potency, µM (doses to about 46.2 µM), inactives show at the top dose activity change, negative = growth inhibition, usual class: inhibitors. 420,000 tested, 15% active; also: potency is read from the fitted curve at half-maximal effect; nearly all actives have a fitted effect of over 55% in size
#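 Compound effects on proliferation are scored in DT40 Tdp1-/-;hTDP1 cells in the absence of CPT. ATP levels (CellTiter-Glo luminescence) are recorded after a ≥48 hr, 37 °C incubation.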
# ELG1 DNA repair – blocks ELG1-dependent DNA repair in HEK293T cells; AID 504467; Potency, µM (titrated, usually from 46.1 µM), inactives show at the top dose activity change, negative = inhibition, hits mostly inhibitors; HEK293T ELG1-luciferase reporter, luminescence, 16 h; DNA damage induced by 5-fluorouridine; 330,000 tested, 2.3% active; also: potency is read from the fitted curve at half-maximal effect; nearly all actives have a fitted effect of over 55% in size
#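 Quantitative HTS, concentration-response format. 2,000 cells/well co-treated with 5-fluorouridine and compound, 16 hr in 5% CO2 at 37 °C; ONE-Glo luminescence read after 30 min.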
# HT1080NT lethal – kills 2HG-producing HT-1080-NT fibrosarcoma cells. HT-1080-NT fibrosarcoma viability, CellTiter-Glo ATP luminescence, 48 h. Potency, µM (doses to about 46.1 µM), for inactives: at the highest dose activity, negative = less viability, hits mostly cytotoxic. 360,000 tested, 1.6% active. AID 686970;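 also: NT is the 2HG producing partner of a matched IDH1 knockdown line; potency is read from the fitted curve at half-maximal effect; 0% = DMSO-treated cells and -100% = media-only wells without cells; nearly all actives have a fitted effect of over 55% in size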
#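 HT-1080-NT fibrosarcoma cells (2HG-overproducing), 750 cells/well in RPMI with 5% FBS, dosed after 2 h and incubated 48 h at 37C. CellTiter-Glo luminescence normalized to DMSO and no-cell wells; concentration-response curves fitted and classed.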
# IL-1B inflam inh – inhibitors of inflammasome signaling (IL-1 beta secretion) | 360,000 tested, 4.7% active | AID 743279 | activity change, % at 57.5 µM | THP-1 LPS/ATP IL-1B secretion, AlphaLISA, 16 h; stronger effect = lower value; in the data active = activity change below about -50%; inconclusive = mostly about -30% to -49%
#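 THP-1 cells pretreated 1 hr with compounds (up to 57.5 uM final), then stimulated with LPS (250 ng/mL final) plus ATP (1.25 mM final); secreted IL-1B measured by AlphaLISA after 16 hr, decreased signal indicating inhibition.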
# HT1080 IDH1KD tx – toxicity to HT-1080 IDH1 knockdown cells (counter line) | HT-1080 IDH1 knockdown viability, ATP luminescence, 48 h | AID 686971 | 360,000 tested, 2% active | Potency, µM (series often up to 46.1 µM), without a hit: at the highest dose activity, negative = toxicity, most hits filed as cytotoxic;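 also: potency is read from the fitted curve at half-maximal effect; 0% = DMSO wells and -100% = cell-free medium wells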
#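 Luminescent ATP read-out (CellTiter-Glo, 10 min at room temperature) after 48 h compound exposure at 37 °C gave viability of IDH1-knockdown HT-1080 cells. Activity was normalised to DMSO and cell-free wells, then fitted as concentration-response curves.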
# DT40 TDP1 CPT – growth inhibition of DT40 Tdp1-/-;hTDP1 cells with camptothecin (screen for TDP1 inhibitors). chicken DT40 Tdp1-/-;hTDP1 cells + 20 nM CPT, ATP luminescence, 48 h. Potency, µM (top dose mostly 46.2 µM), for inactives: at the highest dose activity change, negative = growth inhibition, usual class: inhibitors. 420,000 tested, 12% active; also: potency is read from the fitted curve at half-maximal effect; nearly all actives have a fitted effect of over 55% in size
#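 Chicken DT40 Tdp1-/- cells stably complemented with human TDP1 were seeded at 400 cells/well in medium containing 20 nM camptothecin, exposed to pin-transferred compounds, and grown at 37 °C for at least 48 hr. Viability was read as ATP luminescence.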
# Numbers without * were called inactive; ? = inconclusive; nt = no result shown; [ ] = another dose, or the depositor's remark. Unless noted, calls follow the shape of the dose curve; as a rule, active = well fitted curve in the direction sought with a large enough effect; inconclusive = small, poorly fitted or top-dose-only effect, or another doubt; inactive = no such curve, though single readings can be large; an effect the other way counts as inactive or inconclusive. Unless noted, % is scaled to controls: 0 for no effect and ±100 for the full control effect.
SMILES,TDP1 cell noCPT,ELG1 DNA repair,HT1080NT lethal,IL-1B inflam inh,HT1080 IDH1KD tx,DT40 TDP1 CPT
COc1ccc(C2=Nn3c(nnc3-c3ccco3)SC2)cc1OC,23µM*,?,-22%,-16,-13%,?
COc1ccc(NC(=O)c2oc3ccccc3c2NC(=O)Cc2coc3ccc(C)cc23)cc1,?,nt,nt,nt,nt,-24%
CN1CCN(C(=O)C[C@H]2CC[C@H]3[C@@H](COC[C@@H](O)CN3C(=O)C3CCCC3)O2)CC1,4%,nt,23%,-2,14%,-2%
N#Cc1c(N2CCCC(O)C2)nc(N)c2c(N)nc3c(c12)CC(=O)N3C12CC3CC(CC(C3)C1)C2 (stereo unspecified),18µM*,?,-16%,9,-14%,16µM*
CCOC(=O)c1ccccc1NC(=O)N1CCC(N2CCN(Cc3ccccc3)C(=O)C2=O)CC1,-28%,nt,nt,nt,nt,-10%
CC(C)(C)c1csc(NC(=O)c2c(F)c(F)c(F)c(F)c2F)n1,?,-10%,-2%,-55*,11%,?
CC(C)Cn1c(=O)[nH]c2ccccc21,8%,3%,29%,-2,16%,-2%
CCOC(=O)c1cc(C)n(CCc2ccccc2)c1C,-24%,?,27%,?,11%,-16%
CS(=O)(=O)N(CC(=O)N/N=C/c1cccc2c1OCCO2)c1ccccc1Br,-4%,-4%,0%,2,14%,-10%
Cc1cccc(N2CCN(Cc3nnc(-c4cccc(Br)c4)o3)CC2)c1C,-19%,nt,nt,nt,nt,?
O=C(c1ccc(CSc2nc3ccncc3n2Cc2cccc(F)c2)cc1)N1CCCCC1,21µM*,nt,nt,nt,nt,?
CCOC(=O)c1cc(/C(C)=N/OC(=O)c2ccc(C(C)(C)C)cc2)on1,16µM*,-13%,2%,16,8%,?
O=C(c1cncc(Br)c1)N1CCN(S(=O)(=O)c2ccc(Cl)cc2)CC1,-12%,?,1%,13,-1%,7%
CCOC(=O)c1ccc(-n2c(CCC(=O)O)ccc2-c2ccccc2)cc1O,-25%,nt,nt,nt,nt,-22%
O=c1[nH]c(CSc2cccc[n+]2[O-])nc2ccccc12,?,?,0%,63,0%,10µM*
CCn1ncc(C2=NOC(C(=O)Nc3cccc(C(C)=O)c3)C2)c1C (stereo unspecified),21µM*,-21%,0%,-14,-23%,?
Cc1cccn2c(=O)c3cc(C(=O)NCc4ccc(F)cc4)c(=N)n(CC4CCCO4)c3nc12 (stereo unspecified),23µM*,-13%,-4%,5,0%,?
O=C(NNc1ccccn1)C(=O)NNS(=O)(=O)c1ccc(Cl)cc1,?,-2%,-21%,45,?,?
Cc1ccc(C(=O)NCC(=O)N2CCc3ccccc3C2)cc1C,?,9%,2%,-6,10%,6%
COc1ccccc1N1C(=O)C=C(Sc2nc(C)cc(C)n2)C1=O,2.3µM*,13%,15%,-8,6%,1.2µM*
COC(=O)CNC(=O)Cc1c(C)n(C(=O)c2ccc(Cl)cc2)c2ccc(OC)cc12,1%,-16%,-12%,23,-11%,-25%
COc1ccc(S(=O)(=O)N2CCN(Cc3nc4ccc(C)cc4o3)CC2)cc1Cl,?,nt,nt,nt,nt,18µM*
CCn1nc(C)cc1C(=O)N1CCCC(C(=O)c2ccc3ccccc3c2)C1 (stereo unspecified),7.3µM*,?,-6%,-17,-7%,12µM*
CN1CCN(c2ccc(Cl)cc2NC(=O)/C=C/c2ccc(F)cc2)CC1,16µM*,-6%,23µM*,-73*,16µM*,?
CCN(CC)S(=O)(=O)c1ccc(C(=O)NCCc2cc3c(OC)ccc(OC)c3[nH]c2=O)cc1,16µM*,?,10%,49,9%,?
SMILES,TDP1 cell noCPT,ELG1 DNA repair,HT1080NT lethal,IL-1B inflam inh,HT1080 IDH1KD tx,DT40 TDP1 CPT
COc1cc(C2C3=C(COC3=O)Oc3cc4c(cc32)OCO4)cc(OC)c1O (stereo unspecified),0.65µM*,nt,0.46µM*,15,?,0.15µM*
CCCc1nc2ccccc2c(C(=O)OCC(=O)N2CCc3ccccc32)c1CC,12µM*,16µM*,1%,13,-16%,18µM*
OC(CNC1CCCCCC1)COc1cccc2ccccc12 (stereo unspecified),13µM*,5%,21µM*,-105*,?,16µM*
NS(=O)(=O)c1ccc(CNc2nc(-c3cccnc3)nc3ccccc23)cc1,15µM*,?,-7%,?,-9%,?
CC(C)Oc1ccc(C(=O)Nc2ccc(NC(=O)c3ccco3)c(Cl)c2)cc1,?,-1%,13%,?,11%,?
C=CCn1c(-c2ccc(OC)cc2)csc1=Nc1c(C)n(C)n(-c2ccccc2)c1=O,21µM*,21µM*,-18%,-19,-14%,21µM*
O=C(O)c1ccc(N/N=C/c2ccc3c(c2)OCO3)cc1,?,?,18µM*,3,23µM*,?
Cc1ccc(-c2cc(C(=O)NCCc3ccccc3)c3c(-c4ccc(C)cc4)[nH]nc3n2)cc1,9.2µM*,nt,nt,nt,nt,?
CC(C)CCNC(=O)Cn1c(SCc2cccc(F)c2)nc2ccncc21,?,nt,nt,nt,nt,2%
CCOC(=O)C1CCN(C(=O)C2CCN(S(=O)(=O)c3ccc4c(c3)CC(C)N4C(C)=O)CC2)CC1 (stereo unspecified),-26%,10µM*,-1%,17,-1%,?
CCCCCCCCCCCCCCCC[N+](C)(C)CCl,2.3µM*,nt,-11%,-92*,-30%,1.8µM*
Cc1cc(C)cc(C(=O)NCc2nc(-c3cccc(NC(=O)c4ccccn4)c3)oc2C)c1,-11%,nt,nt,nt,nt,0%[9.04 µM]
COc1ccc(-c2nc(CSCC(=O)NCCCN3CCCC3=O)c(C)o2)cc1OC,8%,1%,8%,7,4%,-15%
CC(C)COc1cccc(C(=O)Nc2ccc(N3CCOCC3)cc2N2CCOCC2)c1,13µM*,?,10%,-27,6%,?
COC(=O)c1cc2oc(C)cc2n1CC(=O)Nc1ccc(C(C)C)cc1,21µM*,nt,nt,nt,nt,7.3µM*
CCc1nc2ccc(C(=O)Nc3cccc(OCC(=O)N(C)C)c3)cn2c1N(C)Cc1ccc(OC)cc1,18µM*,nt,?,-12,-17%,23µM*
CN(C)c1ccc(C(=O)Nc2cccc(S(=O)(=O)N3CCCC3)c2)cc1,?,?,-5%,?,-1%,?
